{"source": "PubChem BioAssay", "key": {"[1]": {"biological_target": "ATP-dependent translocase ABCB1 (Homo sapiens) (UniProt P08183)", "sequence (P08183 whole entry, looked up)": "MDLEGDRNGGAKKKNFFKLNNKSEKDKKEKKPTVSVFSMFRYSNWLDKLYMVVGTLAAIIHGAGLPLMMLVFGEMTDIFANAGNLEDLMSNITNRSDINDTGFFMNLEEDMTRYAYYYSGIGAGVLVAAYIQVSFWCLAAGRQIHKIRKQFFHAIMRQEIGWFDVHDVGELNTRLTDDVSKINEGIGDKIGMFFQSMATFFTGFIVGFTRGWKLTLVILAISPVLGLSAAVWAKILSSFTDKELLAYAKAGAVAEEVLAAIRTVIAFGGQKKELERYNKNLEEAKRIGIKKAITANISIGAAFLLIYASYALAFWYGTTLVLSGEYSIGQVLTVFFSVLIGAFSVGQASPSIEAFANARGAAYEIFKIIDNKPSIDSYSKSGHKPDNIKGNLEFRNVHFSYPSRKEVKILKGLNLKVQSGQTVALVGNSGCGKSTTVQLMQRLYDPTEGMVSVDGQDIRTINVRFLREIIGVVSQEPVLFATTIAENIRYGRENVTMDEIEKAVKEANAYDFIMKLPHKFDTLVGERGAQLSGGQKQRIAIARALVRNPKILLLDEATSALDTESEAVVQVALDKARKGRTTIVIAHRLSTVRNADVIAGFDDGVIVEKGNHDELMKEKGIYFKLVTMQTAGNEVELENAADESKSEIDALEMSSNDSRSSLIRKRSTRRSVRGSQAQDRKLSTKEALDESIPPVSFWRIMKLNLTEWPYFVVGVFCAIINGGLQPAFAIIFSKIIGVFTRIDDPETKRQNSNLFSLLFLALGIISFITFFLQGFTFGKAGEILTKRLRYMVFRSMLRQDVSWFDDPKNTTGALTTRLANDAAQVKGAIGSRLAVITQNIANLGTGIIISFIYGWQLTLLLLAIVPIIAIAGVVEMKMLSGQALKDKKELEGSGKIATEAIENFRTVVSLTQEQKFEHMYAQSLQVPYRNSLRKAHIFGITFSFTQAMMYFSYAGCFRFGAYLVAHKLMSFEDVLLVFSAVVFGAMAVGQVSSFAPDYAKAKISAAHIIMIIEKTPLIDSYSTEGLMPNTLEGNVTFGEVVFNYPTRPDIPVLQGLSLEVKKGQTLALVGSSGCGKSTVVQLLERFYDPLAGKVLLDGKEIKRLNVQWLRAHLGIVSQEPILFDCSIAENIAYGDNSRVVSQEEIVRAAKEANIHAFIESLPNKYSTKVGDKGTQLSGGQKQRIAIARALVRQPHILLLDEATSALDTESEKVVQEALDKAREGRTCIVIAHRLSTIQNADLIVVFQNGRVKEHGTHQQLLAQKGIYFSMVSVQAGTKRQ", "test": "MDR1 (ABCB1) efflux transporter inhibition, cell-based (AID 377; in the data active means fluorescence slope change above about 50%)", "conditions": "MDR1-expressing cells, fluorescent substrate accumulation slope; active compounds read high; concentration not given here"}, "[2]": {"test": "growth inhibition of DIPG glioma cells, dose response, cell-based, SU-DIPG-XVII, MIPE5.0, CellTiter-Glo, qHTS (AID 1347060; cut-off not given, nearly all actives have AC50 up to about 26 µM)", "conditions": "SU-DIPG-XVII viability, CellTiter-Glo ATP luminescence"}, "[3]": {"test": "growth inhibition of DIPG glioma cells, dose response, cell-based, JHH-DIPG-1, MIPE4.0, CellTiter-Glo, qHTS (AID 1347062; cut-off not given, nearly all actives have AC50 up to about 27 µM)", "conditions": "JHH-DIPG-1 viability, CellTiter-Glo ATP luminescence"}, "[4]": {"test": "growth inhibition of DIPG glioma cells, dose response, cell-based, SU-DIPG-XIII, MIPE5.0, CellTiter-Glo, qHTS (AID 1347064; cut-off not given, nearly all actives have AC50 up to about 23 µM)", "conditions": "SU-DIPG-XIII viability, CellTiter-Glo ATP luminescence"}, "[5]": {"test": "viability loss in pontine glioma line – cell-based, SU-DIPG-XXV, MIPE5.0, CellTiter-Glo, qHTS, dose response (AID 1347065; cut-off not given, nearly all actives have AC50 up to about 26 µM;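 further: cells exposed to compound for 48 hours before ATP readout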)", "conditions": "CellTiter-Glo ATP luminescence"}, "[6]": {"test": "SU-DIPG-XXV glioma cell viability, MIPE5.0 library, qHTS (AID 1347068; cut-off not given, nearly all actives have IC50 up to about 30 µM)"}, "[7]": {"test": "growth inhibition of DIPG glioma cells, dose response, cell-based, SU-DIPG-XIII, MIPE4.0, CellTiter-Glo, qHTS (AID 1347061; cut-off not given, nearly all actives have AC50 up to about 37 µM;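 further: cells exposed to compound for 48 hours before readout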)", "conditions": "SU-DIPG-XIII viability, CellTiter-Glo ATP luminescence"}, "[8]": {"test": "growth inhibition of DIPG glioma cells, dose response, cell-based, SU-DIPG-IV, MIPE4.0, CellTiter-Glo, qHTS (AID 1347063);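 further: compound exposure lasted 48 hours before the viability readout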", "conditions": "SU-DIPG-IV viability, CellTiter-Glo ATP luminescence"}, "[9]": {"test": "SU-DIPG-VI glioma cell viability, MIPE4.0 library, CellTiter-Glo luminescence, qHTS (AID 1347066);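 further: cells exposed to compound for 48 hours before readout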", "conditions": "CellTiter-Glo ATP luminescence"}, "[10]": {"test": "JHH-DIPG-1 glioma cell viability, MIPE5.0 library, CellTiter-Glo luminescence, qHTS (AID 1347067; cut-off not given, nearly all actives have AC50 up to about 26 µM;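 further: cells exposed to compound for 48 hours before readout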)", "conditions": "JHH-DIPG-1 glioma viability, CellTiter-Glo ATP luminescence"}, "[11]": {"system": "Hepatitis C virus NS3 helicase", "test": "HCV NS3 helicase inhibitors, primary screen, biochemical, fluorescence polarization, LOPAC1280 library (AID 687035; in the data active means inhibition above about 37%)", "conditions": "Purified HCV NS3 helicase, Cy5-dT15 ssDNA binding fluorescence polarization; active compounds read high; concentration not given here"}, "[12]": {"test": "Cy5 fluorescence quenching or enhancement artefacts, artefact control for HCV NS3 helicase inhibitor project, biochemical, LOPAC1280 (AID 687037; call rule not given here)", "conditions": "Cy5-DNA-NS3h complex fluorescence interference counterscreen"}}, "note": "Values without a mark were called inactive. Inconclusive results are not listed. Active and inactive are the calls of the source. Unless noted, cut-off not given; nearly all actives show AC50 up to about 30 µM.", "data": [{"smiles": "CCC(c1ccc(O)cc1)C(CC)c1ccc(O)cc1", "note": "(stereo not drawn)", "values": [{"measurement": "fluorescence slope change", "setting": "[1]", "value": 18, "unit": "%"}, {"measurement": "outcome", "setting": "[2]", "value": "inactive"}, {"measurement": "outcome", "setting": "[3]", "value": "inactive"}, {"measurement": "outcome", "setting": "[4]", "value": "inactive"}, {"measurement": "outcome", "setting": "[5]", "value": "inactive"}, {"measurement": "outcome", "setting": "[6]", "value": "inactive"}]}, {"smiles": "OCc1ccccc1O[C@@H]1O[C@H](CO)[C@@H](O)[C@H](O)[C@H]1O", "values": [{"measurement": "outcome", "setting": "[2]", "value": "inactive"}, {"measurement": "outcome", "setting": "[7]", "value": "inactive"}, {"measurement": "outcome", "setting": "[3]", "value": "inactive"}, {"measurement": "outcome", "setting": "[8]", "value": "inactive"}, {"measurement": "outcome", "setting": "[4]", "value": "inactive"}, {"measurement": "outcome", "setting": "[9]", "value": "inactive"}, {"measurement": "outcome", "setting": "[10]", "value": "inactive"}, {"measurement": "outcome", "setting": "[6]", "value": "inactive"}]}, {"smiles": "Cc1cc(O)c2c(c1)C(=O)c1cc(O)cc(O)c1C2=O", "values": [{"measurement": "inhibition", "setting": "[11]", "value": 0, "unit": "%"}, {"measurement": "fluorescence ratio (interference)", "setting": "[12]", "value": 1}, {"measurement": "outcome", "setting": "[7]", "value": "inactive"}, {"measurement": "outcome", "setting": "[3]", "value": "inactive"}, {"measurement": "outcome", "setting": "[4]", "value": "inactive"}, {"measurement": "outcome", "setting": "[9]", "value": "inactive"}]}, {"smiles": "NC[C@H]1O[C@H](O[C@H]2[C@H](O)[C@@H](O[C@H]3O[C@H](CO)[C@@H](O)[C@H](N)[C@H]3O)[C@H](N)C[C@@H]2N)[C@H](N)C[C@@H]1O", "values": [{"measurement": "outcome", "setting": "[2]", "value": "inactive"}, {"measurement": "outcome", "setting": "[7]", "value": "inactive"}, {"measurement": "outcome", "setting": "[3]", "value": "inactive"}, {"measurement": "outcome", "setting": "[8]", "value": "inactive"}, {"measurement": "outcome", "setting": "[4]", "value": "inactive"}, {"measurement": "outcome", "setting": "[9]", "value": "inactive"}, {"measurement": "outcome", "setting": "[10]", "value": "inactive"}, {"measurement": "outcome", "setting": "[6]", "value": "inactive"}]}, {"smiles": "O=c1c(O)c(-c2ccc(O)cc2O)oc2cc(O)cc(O)c12", "values": [{"measurement": "inhibition", "setting": "[11]", "value": -4, "unit": "%"}, {"measurement": "fluorescence ratio (interference)", "setting": "[12]", "value": 1}, {"measurement": "outcome", "setting": "[2]", "value": "inactive"}, {"measurement": "outcome", "setting": "[7]", "value": "inactive"}, {"measurement": "outcome", "setting": "[3]", "value": "inactive"}, {"measurement": "outcome", "setting": "[8]", "value": "inactive"}, {"measurement": "outcome", "setting": "[4]", "value": "inactive"}, {"measurement": "outcome", "setting": "[9]", "value": "inactive"}, {"measurement": "outcome", "setting": "[10]", "value": "inactive"}, {"measurement": "outcome", "setting": "[6]", "value": "inactive"}]}, {"smiles": "c1ccc2c(Cc3c[nH]c4ccccc34)c[nH]c2c1", "values": [{"measurement": "outcome", "setting": "[2]", "value": "inactive"}, {"measurement": "outcome", "setting": "[4]", "value": "inactive"}, {"measurement": "outcome", "setting": "[5]", "value": "inactive"}, {"measurement": "outcome", "setting": "[9]", "value": "inactive"}, {"measurement": "outcome", "setting": "[6]", "value": "inactive"}]}, {"smiles": "Cc1cc(O)c2c(c1)C(=O)c1cccc(O)c1C2=O", "values": [{"measurement": "outcome", "setting": "[2]", "value": "inactive"}, {"measurement": "outcome", "setting": "[7]", "value": "inactive"}, {"measurement": "outcome", "setting": "[8]", "value": "inactive"}, {"measurement": "outcome", "setting": "[4]", "value": "inactive"}, {"measurement": "outcome", "setting": "[5]", "value": "inactive"}, {"measurement": "outcome", "setting": "[10]", "value": "inactive"}, {"measurement": "outcome", "setting": "[6]", "value": "inactive"}]}, {"smiles": "c1coc(CNc2ncnc3nc[nH]c23)c1", "values": [{"measurement": "fluorescence slope change", "setting": "[1]", "value": 8.8, "unit": "%"}, {"measurement": "outcome", "setting": "[2]", "value": "inactive"}, {"measurement": "outcome", "setting": "[7]", "value": "inactive"}, {"measurement": "outcome", "setting": "[3]", "value": "inactive"}, {"measurement": "outcome", "setting": "[8]", "value": "inactive"}, {"measurement": "outcome", "setting": "[4]", "value": "inactive"}, {"measurement": "outcome", "setting": "[5]", "value": "inactive"}, {"measurement": "outcome", "setting": "[9]", "value": "inactive"}, {"measurement": "outcome", "setting": "[10]", "value": "inactive"}, {"measurement": "outcome", "setting": "[6]", "value": "inactive"}]}, {"smiles": "COc1cc(O)c2c(c1)C(=O)c1cc(C)cc(O)c1C2=O", "values": [{"measurement": "outcome", "setting": "[7]", "value": "inactive"}, {"measurement": "outcome", "setting": "[3]", "value": "inactive"}, {"measurement": "outcome", "setting": "[9]", "value": "inactive"}]}, {"smiles": "COc1cc(/C=C/C(=O)O)ccc1O", "values": [{"measurement": "outcome", "setting": "[7]", "value": "inactive"}, {"measurement": "outcome", "setting": "[3]", "value": "inactive"}, {"measurement": "outcome", "setting": "[8]", "value": "inactive"}, {"measurement": "outcome", "setting": "[9]", "value": "inactive"}]}, {"smiles": "CCCc1nn(C)c2c(=O)[nH]c(-c3cc(S(=O)(=O)N4CCN(C)CC4)ccc3OCC)nc12", "values": [{"measurement": "outcome", "setting": "[2]", "value": "inactive"}, {"measurement": "outcome", "setting": "[3]", "value": "inactive"}, {"measurement": "outcome", "setting": "[8]", "value": "inactive"}, {"measurement": "outcome", "setting": "[4]", "value": "inactive"}, {"measurement": "outcome", "setting": "[10]", "value": "inactive"}, {"measurement": "outcome", "setting": "[6]", "value": "inactive"}]}, {"smiles": "O=C(O)/C=C/c1ccc(O)c(O)c1", "values": [{"measurement": "inhibition", "setting": "[11]", "value": 0, "unit": "%"}, {"measurement": "fluorescence ratio (interference)", "setting": "[12]", "value": 1}, {"measurement": "AC50", "setting": "[8]", "value": "20.9 µM (active)"}]}, {"smiles": "CC[C@H]1OC(=O)[C@H](C)[C@@H](O[C@H]2C[C@@](C)(OC)[C@@H](O)[C@H](C)O2)[C@H](C)[C@@H](O[C@@H]2O[C@H](C)C[C@H](N(C)C)[C@H]2O)[C@](C)(O)C[C@@H](C)/C(=N\\OCOCCOC)[C@H](C)[C@@H](O)[C@]1(C)O", "values": [{"measurement": "outcome", "setting": "[7]", "value": "inactive"}, {"measurement": "outcome", "setting": "[3]", "value": "inactive"}, {"measurement": "outcome", "setting": "[8]", "value": "inactive"}, {"measurement": "outcome", "setting": "[9]", "value": "inactive"}]}, {"smiles": "CN(C)CCN(Cc1cccs1)c1ccccn1", "values": [{"measurement": "inhibition", "setting": "[11]", "value": -1, "unit": "%"}, {"measurement": "fluorescence ratio (interference)", "setting": "[12]", "value": 1}]}, {"smiles": "CC1=C(/C=C/C(C)=C/C=C/C(C)=C/C=C/C=C(C)/C=C/C=C(C)/C=C/C2=C(C)CCCC2(C)C)C(C)(C)CCC1", "values": [{"measurement": "outcome", "setting": "[7]", "value": "inactive"}, {"measurement": "outcome", "setting": "[3]", "value": "inactive"}, {"measurement": "outcome", "setting": "[9]", "value": "inactive"}, {"measurement": "outcome", "setting": "[6]", "value": "inactive"}]}, {"smiles": "O=C(/C=C/c1ccc(O)c(O)c1)OCCc1ccccc1", "values": [{"measurement": "inhibition", "setting": "[11]", "value": -2, "unit": "%"}, {"measurement": "fluorescence ratio (interference)", "setting": "[12]", "value": 1}]}, {"smiles": "COc1cc(S(C)=O)ccc1-c1nc2ncccc2[nH]1", "note": "(stereo not drawn)", "values": [{"measurement": "fluorescence slope change", "setting": "[1]", "value": 5, "unit": "%"}]}, {"smiles": "NC(N)=NC(=O)c1nc(Cl)c(N2CCCCCC2)nc1N", "values": [{"measurement": "inhibition", "setting": "[11]", "value": -5, "unit": "%"}, {"measurement": "fluorescence ratio (interference)", "setting": "[12]", "value": 0.9}]}, {"smiles": "CN1CCc2cccc3c2C1Cc1ccc(O)c(O)c1-3", "note": "(stereo not drawn)", "values": [{"measurement": "inhibition", "setting": "[11]", "value": -6, "unit": "%"}, {"measurement": "fluorescence ratio (interference)", "setting": "[12]", "value": 1}]}]}
